An excerpt weighted towards active compounds, which were near 6% of everything screened.
D3 ag: qHTS of D3 Dopamine Receptor Agonist: qHTS | D3R DiscoveRx beta-arrestin cells, luminescence, 90 min | 410,000 tested, 0.58% active | D(3) dopamine receptor (Homo sapiens), P35462 | max activation, %; in the data active = max activation above about 30%
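Cells at 1500/well, incubated overnight, then treated with pinned compounds (dopamine as control) for 90 min at 37 degrees C. DiscoveRx reagent added for 30 - 60 minutes at room temperature; luminescence read.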
D1 PAM: Potentiators of Human D1 Dopamine Receptor: qHTS; D(1A) dopamine receptor (Homo sapiens), P21728; HEK293 TREx D1 cells, calcium flux, dopamine EC20 potentiation; potentiation, % at 10 µM; 360,000 tested, 0.036% active; AID 504651, 2011; in the data active = potentiation above about 30%
Target sequence (P21728 whole entry, looked up): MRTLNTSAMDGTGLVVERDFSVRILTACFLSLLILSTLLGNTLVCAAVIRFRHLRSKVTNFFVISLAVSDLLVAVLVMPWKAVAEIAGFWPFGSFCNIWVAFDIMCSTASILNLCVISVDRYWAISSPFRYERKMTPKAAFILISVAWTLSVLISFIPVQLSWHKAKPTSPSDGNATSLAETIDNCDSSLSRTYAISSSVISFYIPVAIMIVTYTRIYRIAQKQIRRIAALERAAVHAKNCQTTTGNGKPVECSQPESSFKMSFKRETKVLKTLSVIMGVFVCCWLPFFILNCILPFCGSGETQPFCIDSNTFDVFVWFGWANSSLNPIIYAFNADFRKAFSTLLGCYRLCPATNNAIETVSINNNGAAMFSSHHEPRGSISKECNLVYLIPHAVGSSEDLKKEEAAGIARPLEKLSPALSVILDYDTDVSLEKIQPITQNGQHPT
D1 antagonist: Antagonist of Human D 1 Dopamine Receptor: qHTS. D(1A) dopamine receptor (Homo sapiens), P21728. HEK293 TREx D1 cells, calcium flux, dopamine EC80; stronger effect = lower value. activity change, negative = inhibition, % at 10 µM. 360,000 tested, 3.2% active. AID 504652, 2011; in the data active = activity change below about -30%
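Kinetic fluorescence of a calcium dye serves as the read-out. D1-expressing Hek293 Trex cells, induced overnight at 30 C, are exposed to compound for 180 s before an EC80 dopamine addition, then read 180 s further.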
D3 antag: qHTS of D3 Dopamine Receptor Antagonist: qHTS; AID 652054, 2013; D(3) dopamine receptor (Homo sapiens), P35462; max response, negative = inhibition, %; 360,000 tested, 2.5% active; D3R cells, DiscoveRx beta-arrestin luminescence, antagonist mode; stronger effect = lower value; in the data active = max response below about -50%; inconclusive = no clear call, values can overlap the other calls
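Cells expressing the human receptor were seeded at 1500 cells/well, incubated overnight at 37 degrees C in 5% CO2, then exposed to library compounds with dopamine controls for 90 minutes at 37 degrees C before luminescent detection.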
D1 agonist: Allosteric Agonists of the Human D1 Dopamine Receptor: qHTS; D(1A) dopamine receptor (Homo sapiens), P21728; HEK293 T-REx D1 cells, calcium flux, agonist mode; activation, % at 2 µM; 360,000 tested, 1% active; in the data active = activation above about 30%
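Agonism was scored from calcium flux recorded over 180 s (1 read/s) after pintool compound addition, following a 10-cycle baseline. Cells were inducible force-coupled HEK293 TREx D1, plated overnight at 30 C and loaded with no-wash calcium dye.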
Of the large screens only hits and unclear results are named; the others gave an inactive call; ! = not active in a repeat.

Cc1onc(-c2ccccc2)c1C(=O)OCC(=O)NC(C)c1ccc(Cl)cc1 (stereo not drawn)	D1 agonist 71.4 (no result: D1 PAM)
O=C(CNc1ccc(C(F)(F)F)cc1)Nc1cccc(S(=O)(=O)N2CCCCC2)c1	none (no result: D1 PAM, D1 antagonist, D1 agonist)
CCN(CC)c1ccc2cc(-c3nc4ccccc4[nH]3)c(=O)oc2c1	D1 antagonist -77.1, D1 agonist 546.7
CCOc1ccc(CNC(=O)Cn2ccc3cc(S(=O)(=O)N4CCCCC4)ccc32)cc1	D1 antagonist -35 (no result: D3 antag)
C(=N\Nc1nc(Nc2ccccc2)nc(N2CCOCC2)n1)/c1c[nH]c2ccccc12	D3 antag -62.4
Cc1cnc(CNC(=O)c2ccc3sc([C@@H]4O[C@H](CO)[C@H](O)[C@H](O)[C@H]4O)nc3c2)cn1	D3 antag -50 (no result: D1 PAM, D1 antagonist, D1 agonist)
COc1cccc(-c2ccc(C#N)c(SCC(=O)NCc3ccco3)n2)c1	none
O=C(CCCN1C(=O)c2ccccc2C1=O)Oc1ccc(F)cc1	D1 antagonist -32
COCCNC(=O)c1c(C)cc(C)cc1C	D3 antag -76.9
O=C(N/N=C/c1cc([N+](=O)[O-])cc([N+](=O)[O-])c1O)C(O)(c1ccccc1)c1ccccc1	none (no result: D1 PAM)
CCn1c(=O)c2cc(C(=O)Nc3cccc(C(F)(F)F)c3)sc2c2ccccc21	none (no result: D3 antag)
CC(C)c1ccc(NC(=O)CCCN2C(=S)NC(C)(C)CC2C)cc1 (stereo not drawn)	D1 antagonist -33
O=C(c1cc(=O)c2ccccc2o1)N(Cc1ccccc1)C1CCS(=O)(=O)C1 (stereo not drawn)	none
CCC1(c2ccc(F)cc2)NC(=O)N(CC(=O)Nc2cccnc2Cl)C1=O (stereo not drawn)	D1 agonist 43
O=C(CCC(=O)Nc1ccccc1)N/N=C/c1ccncc1	none
Cn1cnc([N+](=O)[O-])c1S(=O)(=O)Oc1ccccc1	D3 antag -84 (no result: D1 PAM, D1 antagonist, D1 agonist)
COCC1CCN(Cc2cn(-c3ccccc3F)nc2-c2cc(C)sc2C)CC1	D3 antag -84
CCCOc1ccc(CNC(=O)C2CCCN(c3nc4c(C)cc(C)cc4s3)C2)cc1 (stereo not drawn)	none (no result: D3 antag)
COc1ccccc1N1CCN(CCCN=C2CC(=O)N(C)C(=O)N2C)CC1	D3 antag -55.7 (no result: D1 PAM, D1 antagonist, D1 agonist)
O=C(Nc1cccc(Cl)c1)NC1CC2CCC(C1)N2Cc1ccco1 (stereo not drawn)	D1 antagonist -41, D3 antag -67
Cc1cccc(NC(=O)c2c(NC(=O)c3ccccc3)sc3c2CCCC3)c1	none (no result: D3 antag)
Cc1cc(C)cc(NC(=O)N2CCC(CN3CCc4ccccc4C3)CC2)c1	none (no result: D3 antag)
CC(=O)NCCC1CCCCN1Cc1nc(Cc2cccc(C(F)(F)F)c2)no1 (stereo not drawn)	D1 antagonist -50.2
COCc1cc(C)nc2sc3c(=O)n(-c4cc(C)ccc4C)nnc3c12	none (no result: D3 antag)
COC(=O)CN1C(=S)N(c2ccc(OC)cc2)C(=O)/C1=C/c1ccc(N2CCOCC2)cc1	D1 agonist 33 (no result: D1 antagonist)
CCC(C)/C(C)=N/NC(=O)c1ccc(COc2ccc(Cl)c(C)c2)cc1 (stereo not drawn)	none
O=C(c1cc2ccccc2o1)c1nc2c(n1O)CCCCC2	D3 antag -79
COc1cc(OC)c(CN2CCN(c3ccc(F)cc3)CC2)cc1Br	D1 antagonist -31.5, D3 antag -74.0
C#CCOCCOCCOCCNc1nc(N2CCOCC2)nc(N2CCN(C(=O)CCCCCCCCCCNC(=O)Cn3cc(CCCCCN)nn3)CC2)n1	none
O=c1[nH]c2cc([N+](=O)[O-])c(NCCO)c([N+](=O)[O-])c2[nH]1	D3 antag -59.4
O=C(CSc1nc2c(sc3ccccc32)c(=O)n1CCCC(=O)NC1CCCC1)Nc1ccc(F)cc1	none (no result: D3 antag)
CC(NCC(O)COC1CCC(C(C)(C)C)CC1)c1ccccc1 (stereo not drawn)	D1 agonist 112
CC(=O)N1CC2(CC(c3ccccc3F)=NO2)CN1c1ccc(Cl)cc1 (stereo not drawn)	none (no result: D1 PAM, D1 antagonist, D1 agonist)
NS(=O)(=O)c1ccc(CCNCc2cc(Cl)ccc2OCc2ccccc2)cc1	D1 agonist 57
O=C(c1ccco1)c1nc2c(n1O)CCCCC2	none
CN1CCS/C1=C\C=C1/SC(=S)N(CC(=O)O)C1=O	D3 antag -68, D1 agonist 129
CCOc1cc(-c2nc3c(c(CC)nn3-c3ccccc3)c3cc(OC)c(OC)cc23)ccc1O	none (no result: D3 antag)
CN1CCN(c2nc(-c3ccco3)cc(C(F)(F)F)n2)CC1	D1 antagonist -67.8, D3 antag -92.0
CC1CC(C)CN(CCOc2ccc(Cl)cc2Cl)C1 (stereo not drawn)	D3 antag -97
O=C(Nc1ccccc1F)c1cccc(C(=O)Nc2ccccc2F)c1	none
COCCCn1c(N)c(-c2nc3ccccc3n2C)c2nc3ccccc3nc21	D3 antag -88, D1 agonist 77
O=C(NC1CCCN(CCc2ccccc2)C1)c1c[nH]c2ccccc12 (stereo not drawn)	none
O=C(CCC(=O)N1CC2CCCN2c2ccccc21)NCc1ccc(Cl)cc1 (stereo not drawn)	none (no result: D3 antag)
CN(C)CCNC(=O)c1cc2c(s1)-c1ccc(Cl)cc1SC2	D1 antagonist -48, D3 antag inconclusive
COC(=O)c1ccc(NC(=O)CC2C(=O)N(c3ccccc3)C(=O)N2Cc2ccco2)cc1 (stereo not drawn)	none (no result: D3 antag)
Cc1noc(Cn2c(=O)c3ccccc3n(CC(=O)Nc3cc(Cl)ccc3C)c2=O)n1	none (no result: D3 antag)
Cc1nc2cc(-c3cccc(F)c3)nn2c(C)c1CCC(=O)Nc1ccccc1C(N)=O	none (no result: D3 antag)
Cc1ccc2nc(-c3ccccc3)cc(C(=O)N3CCN(c4ccccc4O)CC3)c2c1	D3 ag 31
CC(CNC(=O)Cn1ccc2cc(S(=O)(=O)N3CCCCCC3)ccc21)c1ccccc1 (stereo not drawn)	none (no result: D3 antag)
CC(=O)Nc1ccc(CN(C)CC2CCCN(CCc3cccc(C(F)(F)F)c3)C2)cc1 (stereo not drawn)	none
COc1ccc(Cl)cc1NC(=O)COC(=O)CCCN1C(=O)c2ccccc2C1=O	D1 antagonist -33
Cc1ccc2c(=O)cc(C(=O)Nc3ccc(S(=O)(=O)N(C)c4ccccc4)cc3)oc2c1C	none (no result: D3 antag)
CC(C)NC(=O)CC(c1ccccc1)c1cc(Br)ccc1O (stereo not drawn)	D1 agonist 44.1
CC(=O)c1ccc(N2CCN(C(=O)CCCCn3c(=O)[nH]c4ccsc4c3=O)CC2)cc1	none (no result: D3 antag)

Compound activity as filed in PubChem.
